Assay outcomes from PubChem.
Vaccinia mCherry: vaccinia inhibition (mCherry reporter). Vaccinia virus mCherry reporter infection, fluorescence. Potency, µM (series often up to 36.5 µM), for the others: top-dose activity change, negative = inhibition, most hits filed as inhibitors. hit rate 0.63% among 310,000; calls by dose curve; tested in A549 cells; further: nearly all actives have a fitted effect of over 35% in size
FMDV inh: blocks foot and mouth disease virus. Potency, µM (series often up to 57.9 µM), inactives show top-dose activity change, negative = inhibition, hits mostly inhibitors. hit rate 1.2% among 410,000. FMDV antiviral cell-based qHTS; calls by dose curve; tested in HEK293T cells; further: read-out not given here; nearly all actives have a fitted effect of over 45% in size
MARV entry inh: inhibitors of Marburg virus binding or cell entry; Marburg virus pseudotyped entry inhibition, cell reporter; Potency, µM (highest dose often 37.8 µM), for inactives: top-dose activity change, negative = inhibition, actives largely listed as inhibitors; hit rate 1.8% among 300,000; AID 540276; calls by dose curve; tested in HEK293 cells
VACV Venus inh: vaccinia inhibition (Venus reporter) | Vaccinia virus Venus reporter expression, fluorescence | Potency, µM (doses to about 36.5 µM), for the others: at the top dose activity change, negative = inhibition, most hits filed as inhibitors | hit rate 0.46% among 330,000; calls by dose curve; tested in A549 cells; further: nearly all actives have a fitted effect of over 30% in size
Lassa entry inh: blocks Lassa virus binding to or entry into cells | hit rate 1.2% among 300,000 | Lassa virus pseudotype entry inhibition, cell reporter | Potency, µM (highest dose often 37.9 µM), for the others: top-dose activity change, negative = inhibition, most hits filed as inhibitors; calls by dose curve; tested in HEK293 cells; further: nearly all actives have a fitted effect of over 50% in size
HCV inh: blocks hepatitis C virus | hit rate 3.4% among 340,000 | Potency, µM (titrated, usually from 41.8 µM), for the others: at the highest dose activity change, negative = inhibition, actives largely listed as inhibitors | AID 651820 | Huh7.5.1 HCVcc-Cre infection, luciferase reporter, 44 h; active means well fitted inhibition curve with a large enough effect; inconclusive means small, poorly fitted or top-dose-only effect, or another doubt; inactive means no such curve, though single readings can be large or run the other way
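1,000 cells/well; 4 h culture; + compound; + HCVcc-Cre (~0.5 moi); 44 h; luciferase substrate, RT 15 min; read 15 sec.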
* = called active by the depositor; i = inactive; ? = inconclusive; / = no result given; ! = repeats disagree; [ ] = another dose, or the depositor's remark. Hits are enriched below; roughly 5.3% of the tested compounds scored in any of these assays. On the % scale 0 is the no-effect control and ±100 the full control effect; potency means the concentration at half of the fitted maximal effect.

SMILES | Vaccinia mCherry | FMDV inh | MARV entry inh | VACV Venus inh | Lassa entry inh | HCV inh
Cc1cc(CNC(=O)c2cccc([N+](=O)[O-])c2C)c2ccccc2n1 | -8% | 14µM* | ? | -19% | ? | ?
Cc1csc(NC(=O)c2ccc(Cn3nc(C)c(Br)c3C)o2)n1 | ? | 22µM* | ? | ? | 11µM* | 10µM*
CCOc1ccccc1Nc1nc(-c2cccnc2)cs1 | -14% | -15% | -5% | -27% | 9% | 10µM*
CCOc1cc(N2CCOCC2)c(OCC)cc1NC(=O)COC(=O)c1ccccc1C | i | ? | ? | -6% | ? | -32%
COc1ccc([C@H]2/C(=C(\O)c3ccccc3)C(=O)C(=O)N2c2ncccn2)cc1OC | / | / | 1% | / | / | /
COc1ccc(NC(=O)/C(C#N)=C/c2ccc(Sc3nncn3C)c([N+](=O)[O-])c2)cc1 | -17% | 32µM* | ? | -26% | 4%[46.1 µM] | 13%
CCCCCC1=C(C(=O)OC)C(C(=O)OCC)N(S(=O)(=O)C(F)(F)F)c2ccccc21 (configuration not stated) | i | ? | / | -16% | / | 11µM*
CCCS(=O)(=O)NCc1c(C)ncc2c1CCN(C(=O)c1ccc3[nH]c4c(c3c1)CCCC4)C2 | -10% | -12% | / | 7% | / | /
O=c1c2ccccc2cnn1-c1ccc2ccccc2c1 | / | ? | ? | / | 10µM* | -21%
COc1cc(OC)c(NC(=O)c2ccc3nc(C(C)C)oc3c2)cc1Cl | i | 13µM* | / | -20% | -5%[46.1 µM] | /
CCN(CC)CCNC(=O)CCc1c(C)nc2c(c(C)nn2-c2ccc(C)c(C)c2)c1C | / | -17% | / | / | / | 7.1µM*
CCC(C)c1ccc(NC(=S)NC2CCN(Cc3ccccc3)CC2)cc1 (configuration not stated) | ? | ? | 11µM* | 10µM* | ? | 10µM*
Cc1[nH]c(=O)c(C(=O)/C=C/c2ccccc2F)c2c1CCCC2 | / | 14µM* | 12µM* | / | 10µM* | 2.5µM*
c1ccc(OCCOCCOc2ccccc2)cc1 | i | 8% | 16%[46.1 µM] | -4% | 2%[46.1 µM] | 1.1µM*
CC1=[N+](C)c2c(ccc3cccnc23)C1(C)C | 215% | ? | ? | 25% | 5.6µM* | ?
CC1(C)OC(=O)C=C(CC2NS(=O)(=O)OC3CCCCC23)O1 (configuration not stated) | i | -8% | / | -6% | / | 2.5µM*
CCOc1ccc(N=C(NN)c2ccc3ccccc3n2)cc1 | -13% | 8.9µM* | ? | -16% | ? | ?
CC(C)(C)c1nnc2sc(SCC(=O)c3ccccc3)nn2c1=O | / | -54% | -13% | -16% | -21% | 1%
COc1cc(/C=C/c2ccc3cccc(O)c3n2)ccc1O | ? | -23% | / | ? | / | 11µM*
CCOc1ccc(N=C(C)C2=C(O)c3ccccc3C2=O)cc1 | -1% | -35% | ? | -19% | ? | 3%
CN1CCC(Oc2ccccc2Sc2ccccc2)CC1 | ? | ? | 10µM* | ? | 8.2µM* | ?
N#Cc1ccc(/C=C2\C=Cc3ccccc32)cc1 | 20% | / | / | -13% | / | /
O=c1oc(Cl)c(Cl)c2c1CCCC2 | / | / | -28% | / | / | /
Cc1ccc(NC(=O)C(c2ccccc2)N(C)C)cc1Cl (configuration not stated) | i | 74% | 11µM* | -14% | ? | 2%
CC(=O)c1ccc(-c2cc(F)cc3c2OC(CNC(=O)Cc2cn4ccsc4n2)C3)s1 (configuration not stated) | -14% | 7% | / | 3% | / | /
SMILES | Vaccinia mCherry | FMDV inh | MARV entry inh | VACV Venus inh | Lassa entry inh | HCV inh
CCc1nn(CCCC(=O)N2CCN(c3cccc(C)c3C)CC2)c(=O)c2cc3occc3n12 | / | ? | / | / | / | 14µM*
Cc1ccccc1NC(=O)CSc1nc2ccccc2c2nc(CCn3c(C)nc4ccccc43)nn12 | ? | ? | / | ? | 1%[46.1 µM] | /
CCOc1ccccc1Nc1nc(-c2sc(C)nc2C)cs1 | 3.5µM* | 4% | ? | ? | -5%[46.1 µM] | ?
Nc1ccc(CC(N)c2csc(Nc3ncccn3)n2)cc1 (configuration not stated) | ? | 3% | / | ? | / | /
Cn1cnnc1Sc1ccc(/C=C/C(=O)c2ccc(O)cc2)cc1[N+](=O)[O-] | / | ? | / | / | / | -21%
O=S1(=O)N[C@@H](CC2=CCCCC2)C2CCCCC2O1 (some centres not stated) | -2% | 40% | / | -12% | / | 39%
Cc1cccc(Nc2nnc(-c3ccc(C)c(S(=O)(=O)NCC4CCCO4)c3)c3ccccc23)c1 (configuration not stated) | -17% | 35% | ? | -28% | ? | /
Cc1ccc(NC(=O)CSc2ncc3c(n2)-c2ccccc2N(C)S3(=O)=O)c(Cl)c1 | ? | -25% | / | -22% | ? | /
COc1cc(-c2[nH]ncc2CN2CCSCC2)cc(OC)c1OC | i | -13% | 0%[46.1 µM] | -27% | -9% | ?
CSc1ccc(-c2nc(CSCC(=O)NC3CC3)c(C)o2)cc1 | / | -9% | / | / | / | ?
CC(C)[C@@H](OCc1ccccc1)[C@H](C)/C=N/OC[C@@H](O)[C@H]1O[C@@H]2OC(C)(C)O[C@@H]2[C@H]1O | / | / | -5%[14.2 µM] | / | / | /
COC(=O)c1cc(C)[nH]c2c(C)cc3nc4ccccc4c3c12 | ? | ? | ? | -26% | 22%[46.1 µM] | 10µM*
Clc1ccc(OCc2nnc(SCc3nc4ccccc4[nH]3)n2Cc2ccco2)cc1 | / | ? | ? | / | ? | 10µM*
CSc1ccc(/C=C/c2ccc3cccc(O)c3n2)cc1 | -23% | -59% | 2.5µM* | 5% | ? | ?
O=[N+]([O-])c1cnc(Sc2ccncn2)s1 | / | 40µM* | / | / | / | 7.1µM*
CC(=O)C1=C(O)C(=O)N(c2ccc(Br)cc2)C1c1ccccc1[N+](=O)[O-] (configuration not stated) | / | -5% | / | / | / | 14%
CC(C)(C)CC(=O)Nc1nnc(C(F)(F)F)s1 | -15% | -8% | 16% | -10% | 2% | 15%
CN(N)c1nc(-c2ccccc2)cc(-c2ccccc2)n1 | i | -24% | 9% | -10% | 0% | ?
S=C(Nc1ccc(Cl)cc1)NC1CCN(Cc2ccccc2)CC1 | ? | ? | ? | ? | ? | 11µM*
COC(=O)CSCc1nc(-c2ccc(C(=O)OC)cc2)oc1C | 1% | -4% | / | 2% | 7.1µM* | /
COc1ccc(CN2CCN(Cc3ccc(Br)cc3)CC2)c(OC)c1OC | / | ? | / | / | / | 13µM*
CC(C)(C)CC(C)(C)N=C1Nc2ccccc2NC12C[C@H]1CCC(=O)N3CC[C@@H](C2)[C@@H]13 (some centres not stated) | -7% | -16% | / | -12% | / | -12%
CCCSc1nc(N2CCOCC2)c2c(c1C#N)CCCC2 | -18% | ? | -28% | -16% | -18% | 11µM*
